Among the data in PubChem BioAssay (NCATS) are activity change, negative = inhibition, activity, negative = inhibition and Potency values, retold here.

A number with no mark means an inactive call. Inconclusive results are not listed. Calls of active or inactive are those of the source. Unless noted, calls follow the shape of the dose curve; as a rule, active = well fitted curve in either direction with a large enough effect (not every such curve was filed as active); inconclusive = small, poorly fitted or top-dose-only effect, or another doubt; inactive = flat fitted curve, though single readings scatter.

The nature of assay [1]: AP1 Signaling Pathway (AID 357). Also: % is scaled to controls: 0 for no effect and ±100 for the full control effect. The note with it: ME-180 AP-1-bla reporter, EGF-induced, beta-lactamase ratio, 5 h; at 17.2 µM (top of the series) unless noted. A digest of the protocol: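 Read-out was the 460nm/530nm emission ratio (excitation 405nm) after CCF4 loading for 2.5 hours at room temperature. Cells carried an AP-1-driven beta-lactamase reporter, were stimulated with EC50 EGF plus compound for 5 hours, and AC50 values came from titrations.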

Assay [2] is described as follows: NFAT Signaling Pathway (AID 444).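 Also: carbachol stimulus at about its EC50 of 1 µM final; % is scaled to controls: 0 for no effect and ±100 for the full control effect.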 As to conditions: Jurkat NFAT-bla M1, carbachol, beta-lactamase ratio, 5 h; at 17.2 µM (top of the series) unless noted. The procedure, abridged:
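Read-out: CCF4 FRET ratio (460 nm/530 nm) after 1 h RT dye loading, used for %activity and AC50 from titration series. Cells: Jurkat NFAT-β-lactamase/M1 line, treated with compound plus 1 uM carbachol for 5 h, 37 °C.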

Assay [3] in a line: Stat Signaling Pathway (AID 446).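 Also: ME-180 cervical cancer cells given 40 pM IL-6 alongside compound; SIE-controlled beta-lactamase reporter measured as 460/530 nm FRET emission ratio; % is scaled to controls: 0 for no effect and ±100 for the full control effect.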 The note with it: ME-180 SIE beta-lactamase reporter, IL-6 stimulated, 5 h; at 17.2 µM (top of the series) unless noted. The procedure, abridged:
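Reporter line: ME-180 cervical carcinoma, SIE-beta-lactamase. Treatment: compound with 40 pM IL-6, 5 hrs, 37 C, in low-serum OPTI-MEM with 10 mM HEPES pH 7.3. Detection: 460/530 nm fluorescence.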

The target of assay [4] is Glucocorticoid receptor (Homo sapiens) (UniProt P04150). The experiment in a line: GR-GFP Redistribution (AID 450;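 active = compounds whose dose series gives a full or clear partial fitted curve of increased nuclear translocation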; also: potency is read from the fitted curve at half-maximal effect).
Glucocorticoid receptor (Homo sapiens), sequence (P04150 whole entry, looked up): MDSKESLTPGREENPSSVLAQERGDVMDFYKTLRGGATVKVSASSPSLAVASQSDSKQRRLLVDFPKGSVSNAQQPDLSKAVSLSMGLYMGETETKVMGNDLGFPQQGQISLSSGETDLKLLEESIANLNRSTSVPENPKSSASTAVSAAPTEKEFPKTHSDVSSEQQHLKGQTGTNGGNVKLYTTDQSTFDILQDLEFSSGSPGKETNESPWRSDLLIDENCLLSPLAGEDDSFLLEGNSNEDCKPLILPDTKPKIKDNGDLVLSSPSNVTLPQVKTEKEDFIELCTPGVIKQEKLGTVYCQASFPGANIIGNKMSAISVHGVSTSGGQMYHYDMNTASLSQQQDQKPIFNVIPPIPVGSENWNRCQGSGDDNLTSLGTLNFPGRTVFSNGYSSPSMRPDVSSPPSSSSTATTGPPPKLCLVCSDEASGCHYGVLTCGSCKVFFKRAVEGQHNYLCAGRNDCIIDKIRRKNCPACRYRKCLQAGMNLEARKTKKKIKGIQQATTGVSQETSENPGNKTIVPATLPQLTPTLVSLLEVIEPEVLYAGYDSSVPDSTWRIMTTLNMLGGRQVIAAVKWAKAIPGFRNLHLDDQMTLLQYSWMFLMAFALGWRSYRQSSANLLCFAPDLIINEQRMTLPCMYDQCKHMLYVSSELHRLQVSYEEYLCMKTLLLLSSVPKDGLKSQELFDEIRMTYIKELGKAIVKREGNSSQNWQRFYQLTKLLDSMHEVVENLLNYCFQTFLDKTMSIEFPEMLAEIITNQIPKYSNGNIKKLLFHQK

With `COC(=O)[C@H]1CCCN1C(=O)Nc1cccc(Oc2c(F)c(F)c(F)c(F)c2F)c1`, the activity change, negative = inhibition in assay [1] is -14.6%; in assay [2], -9.08%. Also, the activity, negative = inhibition in assay [3] was -7.79%. Further, in assay [4], the Potency is more than 20.6 µM.
For `CN1CCN(c2ncnc3c2[nH]c2ccc(F)cc23)CC1` the same measures were 7.75%, -5.03%, 11.7% and more than 20.6 µM.
For `O=C(NCc1ccccc1)/C(=N\O)c1ccccc1` the same measures were -2.22%, 12.4%, 3.38% and more than 20.6 µM.
Taken in the same sequence, the figures for `Cc1nc(SC2C=CS(=O)(=O)C2)n[nH]1` (stereo not given) were 5.25%, 11.6%, 2.19% and more than 20.6 µM.
`CCN(CC)c1ncc(C)c(=O)[nH]1`: the activity change, negative = inhibition in assay [1] is 16.3%; in assay [2] it was 2.65%. Further, the activity, negative = inhibition in assay [3] was 7.65%. The Potency in assay [4] is more than 20.6 µM.
Taken in the same sequence, the figures for `CCCC(=O)N1CCc2[nH]c3ccccc3c2C1` were -13%, 13.8%, -6.04% and more than 20.6 µM.
Taken in the same sequence, the figures for `c1ccc(-n2ncc3c(NCC4CCCO4)ncnc32)cc1` (stereo not given) were -4.47%, -15.8%, 2.07% and more than 20.6 µM.
Taken in the same sequence, the figures for `N#Cc1c(NCCN)nc(NCc2ccccc2)c2c1CCN(Cc1ccccc1)C2` were 0.0828%, 21.6%, -5.14% and more than 20.6 µM.
Turning to `CC(C)COC(=O)CCNc1n[nH]c(=O)[nH]c1=O`, the activity change, negative = inhibition in assay [1] is 12.9%; in assay [2], 4.96%. Also, in assay [3], the activity, negative = inhibition is 1.49%. Moreover, the Potency in assay [4] is more than 20.6 µM.
For `C=CCn1c(-c2ccc(OC)c(OC)c2)n[nH]c1=S` the same measures were 1.93%, 9.3%, -10.7% and more than 20.6 µM.
Taken in the same sequence, the figures for `Nc1nnc(CSCc2ccc(F)cc2)s1` were 8.86%, -1.8%, -2.21% and more than 20.6 µM.
On to `Cc1cc(=O)oc2cc(OCCSCCN3CCOCC3)ccc12`, for which the activity change, negative = inhibition in assay [1] was -6.35%; in assay [2], 3.73%. The activity, negative = inhibition in assay [3] is -0.537%. The Potency in assay [4] was more than 20.6 µM.
In the case of `Cc1cc2c(C)nc(Cc3ccccc3)nc2o1`, the activity change, negative = inhibition in assay [1] was -3.87%; in assay [2] it was -3.38%. Also, the activity, negative = inhibition in assay [3] is 5.35%. Further, in assay [4], the Potency is more than 20.6 µM.
For `COc1ccc(C(=O)Nc2nc(N)n(-c3ccccc3)n2)cc1OC` the same measures were -0.0315%, -1.36%, 1.75% and more than 20.6 µM.
Taken in the same sequence, the figures for `CC(=O)OC12CC3CC(C1)C(=NO)C(C3)C2` were 9.34%, 1.23%, 13.8% and more than 20.6 µM.
For `c1ccc(-n2c(Cc3cccnc3)nc3cnccc32)cc1` the same measures were -10.4%, 15.3%, 6.69% and more than 20.6 µM.
Consider `CN(C)CCCNCCCCNC(=O)/C=N/O`, for which the activity change, negative = inhibition in assay [1] is 5.81%; in assay [2], 11.9%. In assay [3], the activity, negative = inhibition is -0.521%. Besides, in assay [4], the Potency is more than 20.6 µM.
Taken in the same sequence, the figures for `Cc1c(NC(=O)c2ccc(=O)oc2)c(=O)n(-c2ccccc2)n1C` were 10.3%, -22.5%, 2.43% and more than 20.6 µM.
For `O=C(NCCN1CCOCC1)c1ccc(=O)oc1` the same measures were 4.3%, 8.89%, 4.33% and more than 20.6 µM.
As for `CCCc1nnc(NC(=O)c2c(O)c3c([nH]c2=O)CCCC3)s1`, the activity change, negative = inhibition in assay [1] was -4.44%; in assay [2] it was -18.4%. Moreover, the activity, negative = inhibition in assay [3] was 12.4%. Besides, the Potency in assay [4] was more than 20.6 µM.
With `CCOC(=O)COc1nc(N(C)C)nc(N(C)C)n1`, the activity change, negative = inhibition was 5.84% in assay [1] and -1.43% in assay [2]. For the same compound, the activity, negative = inhibition in assay [3] is 8.42%. In addition, in assay [4], the Potency was more than 20.6 µM.
For `Cc1cc(=O)oc2cc(OCC(=O)NCc3cccnc3)ccc12` the same measures were 0.0607%, -8.13%, -2.73% and more than 20.6 µM.
For `CC1(C)Cc2c(sc3ncn4nc(-c5ccco5)nc4c23)CO1` the same measures were -5.24%, 8.04%, -2.67% and more than 20.6 µM.
Taken in the same sequence, the figures for `CCn1c(SCC(=O)Nc2ccccc2C(=O)OC)nnc1-c1ccc(N)cc1` were -23.2%, -3.89%, 0.432% and more than 20.6 µM.
In the case of `CC1CC(C(F)(F)F)n2ncnc2N1` (stereo not given), the values for the activity change, negative = inhibition in assay [1] and in assay [2] were 5.99% and -3.22%, respectively. Also, the activity, negative = inhibition in assay [3] was 12.9%. In assay [4], the Potency is more than 20.6 µM.
For `CCOC(=O)c1cc2cc(OC)ccc2[nH]1` the same measures were -4.55%, -5%, -4.94% and more than 20.6 µM.
For `CN(C)CCCn1c(NC(=O)C2CCCCC2)nc2ccccc21` the same measures were 1.38%, -10.7%, 6.97% and more than 20.6 µM.
Taken in the same sequence, the figures for `Nc1ccc2ncccc2c1N` were 5.69%, -85.4% (active), -11.2% and more than 20.6 µM.
For the compound `COc1ccc(/C(O)=C2\C(=O)C(=O)N(Cc3ccco3)C2c2cc(OC)ccc2OC)cc1` (stereo not given), the activity change, negative = inhibition in assay [1] was 8.52%; in assay [2], -18%. Further, the activity, negative = inhibition in assay [3] is -17.9%. In addition, the Potency in assay [4] was more than 20.6 µM.
Consider `CN(C)C(CN1C(=O)C2CC=CCC2C1=O)c1cn(C)c2ccccc12` (stereo not given), for which the activity change, negative = inhibition in assay [1] is 10.2%; in assay [2], 4.1%. For the same compound, in assay [3], the activity, negative = inhibition is -3.79%. For the same compound, in assay [4], the Potency is more than 20.6 µM.
Taken in the same sequence, the figures for `O=C(Oc1cccnc1)c1ccco1` were 7.51%, 5.81%, 8.88% and more than 20.6 µM.
Regarding `COc1cccc(-c2nn3c(-c4ccccn4)nnc3s2)c1`, the activity change, negative = inhibition in assay [1] was -5.18%; in assay [2], -17%. The activity, negative = inhibition in assay [3] is 9.86%. The Potency in assay [4] is more than 20.6 µM.
For `Fc1cc(F)c(F)c(SCCc2ccncc2)c1F` the same measures were -7.09%, -5.43%, -0.589% and more than 20.6 µM.
In the case of `CSc1nc2sc3c(c2c2nnnn12)CC(C)(C)OC3`, the figures for the activity change, negative = inhibition in assay [1] and in assay [2] were -8.22% and -19.6%, respectively. Further, the activity, negative = inhibition in assay [3] is 15.4%. In assay [4], the Potency was more than 20.6 µM.
In the case of `COc1ccc(OC)c(C2/C(=C(/O)c3ccccc3)C(=O)C(=O)N2Cc2ccco2)c1` (stereo not given), the activity change, negative = inhibition is -4.43% in assay [1] and 6% in assay [2]. Further, in assay [3], the activity, negative = inhibition was -9.05%. Further, the Potency in assay [4] was more than 20.6 µM.
For `CCN(CC)C(=O)COn1c(SCC(=O)N(CC)CC)nc2ccccc2c1=O` the same measures were -3.71%, 17.3%, 9.4% and more than 20.6 µM.
For `CCCCOc1ccc(C)cc1CN(CCO)CCO` the same measures were 27.9%, -9.6%, 5.48% and more than 20.6 µM.
Taken in the same sequence, the figures for `O=C(N(c1ccccc1)c1ccccc1)n1ccnc1` were 7.1%, 10.9%, 0.426% and more than 20.6 µM.
On to `CN(C)CC(O)COc1ccc(-c2ccc(C#N)cc2)cc1` (stereo not given), for which the activity change, negative = inhibition in assay [1] was 1.87%; in assay [2], 11.2%. Further, the activity, negative = inhibition in assay [3] was 2.27%. For the same compound, the Potency in assay [4] is more than 20.6 µM.
In the case of `COC(=O)C(C)Sc1nc2c(c(=O)n(C)c(=O)n2C)n1CCC(C)C` (stereo not given), the activity change, negative = inhibition is -4.73% in assay [1] and 7.85% in assay [2]. In assay [3], the activity, negative = inhibition was -10.8%. Besides, the Potency in assay [4] was more than 20.6 µM.
For `C=CCn1c(C2CC(=O)N(c3ccc(C)cc3)C2)nc2ccccc21` (stereo not given) the same measures were -0.041%, 5.1%, 5.25% and more than 20.6 µM.
Taken in the same sequence, the figures for `N#Cc1nc(-c2ccc(F)cc2)oc1N1CCCC1` were 0.0908%, -1.86%, -3.18% and more than 20.6 µM.
For `CCOP(=O)(c1ccccc1)c1nc(-c2ccc(F)cc2)oc1N1CCCCC1` (stereo not given) the same measures were -11.9%, 3.09%, 4.79% and more than 20.6 µM.
As for `COC(=O)CSc1nc2c(c(=O)n(C)c(=O)n2C)n1CCC(C)C`, the activity change, negative = inhibition in assay [1] was 10.4%; in assay [2], -5.51%. For the same compound, the activity, negative = inhibition in assay [3] is 6.93%. Further, in assay [4], the Potency is more than 20.6 µM.
For `Cc1onc(-c2ccccc2Cl)c1C(=O)N1CCN(c2nc3ccccc3s2)CC1` the same measures were -24.2%, -4.08%, -3.09% and more than 20.6 µM.
For `Cc1nc2n[nH]c(N)c2c2c1COC(C)(C)C2` the same measures were 3.75%, -4.48%, 3.57% and more than 20.6 µM.
As for `Cc1ccc(-n2nc3cc(Cl)c(NC(=O)c4ccco4)cc3n2)cc1`, the figures for the activity change, negative = inhibition in assay [1] and in assay [2] were 28.5% and -3.83%, respectively. Moreover, in assay [3], the activity, negative = inhibition is -1.11%. Besides, the Potency in assay [4] was more than 20.6 µM.
As to `Cc1ccc(S(=O)(=O)NC(=O)Nc2ncc3c(n2)CC(c2ccco2)CC3=O)cc1` (stereo not given), the activity change, negative = inhibition was -9.62% in assay [1] and 7.22% in assay [2]. For the same compound, in assay [3], the activity, negative = inhibition was -2.33%. In addition, in assay [4], the Potency is more than 20.6 µM.
Taken in the same sequence, the figures for `CN/C(=C/[N+](=O)[O-])NCCSCc1ccc(CN(C)C)o1` were -15.4%, -27.6%, -3.38% and more than 20.6 µM.
For `C(=N\n1cnnc1)/c1cccc(Oc2ccccc2)c1` the same measures were -3.86%, -2.39%, -17.8% and more than 20.6 µM.
